# Data from PubChem BioAssay (NCATS).
# Where “and” joins values, the source holds several entries; their conditions need not be identical. Equal entries are not always repeated. Values without a mark were called inactive. Results filed as inconclusive are left out. Calls of active or inactive are those of the source. Unless noted, calls come from the whole dose curve; as a rule, active = well fitted curve in the direction sought with a large enough effect; inconclusive = small, poorly fitted or top-dose-only effect, or another doubt; inactive = no such curve, though single readings can be large; an effect the other way counts as inactive or inconclusive.
# Legend:
# [1] = biological target: Cytochrome P450 1A2 (Homo sapiens) (UniProt P05177); experiment: p450-cyp1a2 (AID 410; calls by dose curve; note: potency is the fitted concentration of half-maximal effect)
# Chain of Cytochrome P450 1A2 (Homo sapiens) (P05177 whole entry, looked up): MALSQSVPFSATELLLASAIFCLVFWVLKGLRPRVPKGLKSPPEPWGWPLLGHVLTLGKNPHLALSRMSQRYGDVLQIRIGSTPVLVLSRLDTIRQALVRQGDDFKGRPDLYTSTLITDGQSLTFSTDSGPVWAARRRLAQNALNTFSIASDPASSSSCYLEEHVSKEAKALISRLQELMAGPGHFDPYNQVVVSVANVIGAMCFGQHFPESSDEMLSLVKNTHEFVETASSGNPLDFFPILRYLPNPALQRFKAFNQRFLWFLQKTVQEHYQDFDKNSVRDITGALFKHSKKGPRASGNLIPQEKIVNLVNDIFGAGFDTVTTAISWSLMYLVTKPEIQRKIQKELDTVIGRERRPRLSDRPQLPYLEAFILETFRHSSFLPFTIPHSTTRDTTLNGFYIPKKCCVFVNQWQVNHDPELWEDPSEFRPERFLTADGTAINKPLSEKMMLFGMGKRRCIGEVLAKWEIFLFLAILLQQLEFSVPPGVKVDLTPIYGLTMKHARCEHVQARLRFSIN
# Summary of the method: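 Luminescent readout of luciferin formed from Luciferin-ME by human CYP1A2; data normalized against complete inhibition by 57 uM furafylline. Enzyme 20nM, substrate 100uM at Km, 100mM KPO4 buffer, 60 min reaction at room temperature.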
# [2] = biological target: Mitogen-activated protein kinase 10 (Mus musculus) (UniProt Q61831); experiment: JNK3 AlphaScreen Assay (AID 530; active = well fitted curve in either direction with a large enough effect, not every such curve was filed as active;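 note: kinase came from lysate of stimulated human HepG2 cells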; note: potency is the fitted concentration of half-maximal effect)
# Summary of the method: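 Inhibitors reduce antibody binding to phosphorylated biotin-cJun, lowering AlphaScreen luminescence. Lysates from HepG2 cells pre-activated by IL-1beta plus TNF-alpha supplied JNK3; compounds were titrated.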
# [3] = biological target: Cytochrome P450 3A4 (Homo sapiens) (UniProt P08684); experiment: qHTS Assay for Activators of Cytochrome P450 3A4 (AID 885); note: nearly all actives have a fitted effect of over 65% in size
# Chain of Cytochrome P450 3A4 (Homo sapiens) (P08684 whole entry, looked up): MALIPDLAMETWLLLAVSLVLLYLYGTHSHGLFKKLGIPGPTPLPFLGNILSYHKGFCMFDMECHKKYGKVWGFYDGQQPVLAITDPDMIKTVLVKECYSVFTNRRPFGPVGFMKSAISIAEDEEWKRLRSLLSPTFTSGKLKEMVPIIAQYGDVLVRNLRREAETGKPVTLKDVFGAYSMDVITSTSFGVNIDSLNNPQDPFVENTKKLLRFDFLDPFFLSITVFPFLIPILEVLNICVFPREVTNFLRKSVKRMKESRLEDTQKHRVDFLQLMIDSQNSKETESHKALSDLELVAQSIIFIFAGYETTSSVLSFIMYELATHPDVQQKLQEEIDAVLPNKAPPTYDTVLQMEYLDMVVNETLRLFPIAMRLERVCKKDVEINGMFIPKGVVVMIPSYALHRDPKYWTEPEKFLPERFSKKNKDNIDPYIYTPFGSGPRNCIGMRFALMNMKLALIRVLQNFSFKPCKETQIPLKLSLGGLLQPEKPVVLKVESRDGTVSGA
# Summary of the method: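 Human CYP3A4 (20 nM) with Luciferin-PPXE at 25 uM (its KM) in 200 mM KPO4; 10 min compound preincubation, then NADPH regeneration and 60 min reaction at RT. Luciferin read by luminescence; normalized to 57 uM ketoconazole full inhibition.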
# [4] = biological target: Cytochrome P450 3A4 (Homo sapiens) (UniProt P08684); experiment: qHTS Assay for Inhibitors and Substrates of Cytochrome P450 3A4 (AID 884); note: nearly all actives have a fitted effect of over 50% in size; note: potency is the fitted concentration of half-maximal effect
# Summary of the method: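 20 nM human CYP3A4 with 25 uM Luciferin-PPXE (at KM) in 200 mM KPO4, preincubated 10 min with compound; NADPH regeneration started a 60 min RT reaction. Luciferin detected by luminescence, normalized to 57 uM ketoconazole as full inhibition.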
# [5] = biological target: Cytochrome P450 2C19 (Homo sapiens) (UniProt P33261); experiment: qHTS Assay for Inhibitors and Substrates of Cytochrome P450 2C19 (AID 899); note: potency is the fitted concentration of half-maximal effect; nearly all actives have a fitted effect of over 60% in size
# Chain of Cytochrome P450 2C19 (Homo sapiens) (P33261 whole entry, looked up): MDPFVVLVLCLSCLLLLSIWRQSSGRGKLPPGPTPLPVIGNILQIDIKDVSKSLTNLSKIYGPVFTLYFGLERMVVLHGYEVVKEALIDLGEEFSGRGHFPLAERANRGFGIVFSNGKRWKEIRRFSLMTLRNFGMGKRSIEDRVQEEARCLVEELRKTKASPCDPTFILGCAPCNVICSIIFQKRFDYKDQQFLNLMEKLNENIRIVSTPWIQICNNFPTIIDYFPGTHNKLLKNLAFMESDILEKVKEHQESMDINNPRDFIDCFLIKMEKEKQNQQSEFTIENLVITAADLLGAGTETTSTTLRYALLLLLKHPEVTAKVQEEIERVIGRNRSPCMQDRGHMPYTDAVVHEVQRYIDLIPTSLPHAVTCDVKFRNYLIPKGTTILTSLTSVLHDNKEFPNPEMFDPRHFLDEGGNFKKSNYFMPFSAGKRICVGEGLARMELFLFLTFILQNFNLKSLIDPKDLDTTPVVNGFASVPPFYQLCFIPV
# Summary of the method: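 NADPH-dependent conversion of Luciferin-H EGE (10uM, at KM) by 5nM enzyme in 50mM KPO4, 60 min at 37C following 10 min compound preincubation. Stopped with luciferin detection buffer; luminescence read after 20 min.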
# [6] = Cell Viability - BJ (AID 421; calls by dose curve;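 note: potency is the fitted concentration of half-maximal effect; cells exposed to compound for 40 hours at 37 °C before readout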); settings: BJ fibroblast viability, qHTS
# Summary of the method: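 Normal human BJ foreskin fibroblasts, 1500/well in complete medium, treated 40 hr at 37 °C. Cellular ATP by CellTiter-Glo luminescence; normalized to DMSO and 100 uM tamoxifen, AC50 from Hill fit.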
# [7] = Cell Viability - Jurkat (AID 426;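 active = dose-dependent loss of cell ATP signal giving a full or clear fitted curve, ranked by lower potency value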; note: potency is the fitted concentration of half-maximal effect); settings: qHTS
# Summary of the method: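 qHTS, 1536-well; Jurkat E6-1, 5000 cells/well, complete medium; cpd 40 hr, 37 °C; CellTiter-Glo 20 min RT; luminescence. AC50 by Hill fit.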
# [8] = Cell Viability - MRC5 (AID 434; calls by dose curve;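 note: potency is the fitted concentration of half-maximal effect; potency reflects cytotoxicity seen as loss of intracellular ATP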); settings: MRC5 lung fibroblast viability, qHTS
# Summary of the method: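 MRC5 normal human lung fibroblasts (1500/well) were treated with compounds for 40 hr at 37 °C in complete medium, and viable cells were measured as intracellular ATP by CellTiter-Glo luminescence. AC50 came from Hill fits, normalized to DMSO and 100 uM tamoxifen.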
# [9] = Cell Viability - SK-N-SH (AID 435; calls by dose curve;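 note: potency is the fitted concentration of half-maximal effect; compound exposure lasted 40 h at 37 °C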); settings: SK-N-SH neuroblastoma cell viability qHTS
# Summary of the method: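 CellTiter-Glo ATP luminescence, 20 min RT read; cells pre-plated 5 hr, compound 40 hr at 37 °C, 1500 cells/well, complete medium. Normalized DMSO = 0, 100 uM tamoxifen = 100% inhibition; Hill-fit AC50.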
# [10] = Cell Viability - N2a (AID 540); settings: N2a mouse neuroblastoma cell viability; activity change, negative = cytotoxicity: at 92.2 µM (top of the series);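 note: cells exposed to compound for 40 h at 37 °C; nearly all actives have a fitted effect of over 45% in size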; note: potency is the fitted concentration of half-maximal effect;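 for activity change, negative = cytotoxicity: plate controls were DMSO alone for no effect and tamoxifen control for full effect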
# Summary of the method: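 Luminescent ATP signal (CellTiter-Glo, 20 min at room temperature) served as the viability read-out after N2a cells were treated with compounds for 40 hours at 37 °C. Concentration-response data were fitted to the Hill equation for AC50.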
# [11] = Cell Viability - H-4-II-E (AID 543); note: nearly all actives have a fitted effect of over 35% in size; note: potency is the fitted concentration of half-maximal effect
# Summary of the method: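 Luminescent ATP signal (CellTiter-Glo) served as the viability read-out, with cytotoxicity seen as a concentration-dependent ATP drop. Cells were treated for 40 hours in complete medium. AC50 values derive from Hill-equation modelling.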
# [12] = Cell Viability - SH-SY5Y (AID 544); settings: SH-SY5Y neuroblastoma cell viability; viability change, negative = cytotoxic: at 92.2 µM (top of the series); note: nearly all actives have a fitted effect of over 55% in size; note: potency is the fitted concentration of half-maximal effect;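 for viability change, negative = cytotoxic: 0% = DMSO alone and -100% = 100 µM tamoxifen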
# Summary of the method: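 Luminescent ATP read-out (CellTiter-Glo) measures loss of viable SH-SY5Y neuroblastoma cells after 40 hr compound exposure at 37 °C. AC50 values derive from standard Hill modelling of qHTS concentration-response data.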
# [13] = Cell Viability - Renal Proximal Tubule (AID 545); settings: renal proximal tubule cells viability, primary cells of rat origin; activity change, negative = cytotoxicity: at 91.7 µM (top of the series); note: nearly all actives have a fitted effect of over 40% in size; note: potency is the fitted concentration of half-maximal effect;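 for activity change, negative = cytotoxicity: 0% = DMSO only and -100% = 100 µM tamoxifen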
# Summary of the method: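 Rat kidney proximal tubule cells, freshly isolated; 1000 cells/well, 5 hr settle, compound 40 hr 37 °C. CellTiter-Glo 20 min RT, luminescence read. AC50 by standard Hill fit.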
# [14] = Cellular Toxicity (caspase-3) HepG2 (AID 654); note: potency is the fitted concentration of half-maximal effect;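 for caspase-3 activation: cells exposed to compound for 16 hours before reading; 0% = DMSO alone and 100% = caspase signal from 100 µM tamoxifen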
# Summary of the method: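 Cells plated 5 hr at 37 °C, compound added, incubated 16 hr at 37 °C. Caspase-Glo 3/7 reagent followed, 20 min at room temperature, then luminescence read. Activation scored as signal increase; AC50 from Hill fit.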
# [15] = Cellular Toxicity (caspase-3) N2a (AID 665); settings: Potency: caspase-3 activation;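 note: compound exposure lasted 16 h at 37 °C before readout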
# Summary of the method: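 N2a cells, 1500/well, 5 h settle at 37 °C; cpd 16 h, 37 °C; Caspase-Glo 3/7, 1 h RT; luminescence. Norm: DMSO = 0, 10 uM staurosporine = 100%. AC50, Hill fit.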
# [16] = Cellular Toxicity (caspase-3) Renal Proximal Tubule (AID 667);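 note: cells exposed to compound for 16 hours at 37 °C before detection; 0% = DMSO basal and 100% = 10 µM staurosporine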
# Summary of the method: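 Luminescent caspase 3/7 signal from peptide-aminoluciferin cleavage measures apoptosis in freshly isolated rat kidney proximal tubule cells after 16 h compound exposure. Concentration-response data are normalized to DMSO and 10 uM staurosporine, and AC50 values come from Hill equation fits.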
# [17] = biological target: Peroxisome proliferator-activated receptor alpha (Homo sapiens) (UniProt Q07869); experiment: qHTS assay for small molecule agonists of the peroxisome proliferator-activated receptor alpha (PPARalpha) signaling pathway (AID 651778); settings: PathHunter PPARalpha complementation, chemiluminescence, 6 h; max response: hits give high values; note: potency is the fitted concentration of half-maximal effect; for max response: % of control where 0% means no effect
# Chain of Peroxisome proliferator-activated receptor alpha (Homo sapiens) (Q07869 whole entry, looked up): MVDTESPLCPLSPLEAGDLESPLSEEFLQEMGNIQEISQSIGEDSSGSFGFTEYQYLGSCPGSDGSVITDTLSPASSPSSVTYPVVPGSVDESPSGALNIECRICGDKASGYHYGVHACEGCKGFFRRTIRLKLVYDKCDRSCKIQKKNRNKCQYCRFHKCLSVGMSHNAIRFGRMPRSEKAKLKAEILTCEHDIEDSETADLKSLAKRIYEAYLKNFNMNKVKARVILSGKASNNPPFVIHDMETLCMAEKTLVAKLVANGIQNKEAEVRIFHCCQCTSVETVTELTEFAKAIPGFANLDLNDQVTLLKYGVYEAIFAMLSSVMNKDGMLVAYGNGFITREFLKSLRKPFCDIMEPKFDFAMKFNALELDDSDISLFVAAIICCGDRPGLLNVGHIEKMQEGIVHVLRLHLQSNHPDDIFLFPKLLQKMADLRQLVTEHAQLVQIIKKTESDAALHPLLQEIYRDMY
# Summary of the method: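 Cells plated at 2,000/well and held overnight at 37 C, 5% CO2, then compound added by pin tool for 6 hr; after PathHunter detection reagent and 60 min at room temperature, chemiluminescence from enzyme complementation was read.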
# [18] = qHTS assay for cell viability of HEK293 cells (AID 743288); settings: ATP luminescence (CellTiter-Glo), 18 h; max response: hits give low values; note: nearly all actives have a fitted effect of over 50% in size; note: potency is the fitted concentration of half-maximal effect; for max response: % is set by controls: 0 for no effect and ±100 for the full control effect
# Summary of the method: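 Environmental chemicals tested in qHTS format against parental HEK293 cells; 18 h treatment, 37 C; read-out ATP luminescence (CellTiter-Glo), 30 min RT development.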
# [19] = biological target: 3',5'-cyclic-AMP phosphodiesterase 4B (Homo sapiens) (UniProt Q07343); experiment: qHTS Assay for Inhibitors of PDE-IV (AID 607; active = well fitted activation curve with a large enough effect in the main read-out, with a control signal flat, not every such curve was filed as active; note: % of control where 0% means no effect)
# Chain of 3',5'-cyclic-AMP phosphodiesterase 4B (Homo sapiens) (Q07343 whole entry, looked up): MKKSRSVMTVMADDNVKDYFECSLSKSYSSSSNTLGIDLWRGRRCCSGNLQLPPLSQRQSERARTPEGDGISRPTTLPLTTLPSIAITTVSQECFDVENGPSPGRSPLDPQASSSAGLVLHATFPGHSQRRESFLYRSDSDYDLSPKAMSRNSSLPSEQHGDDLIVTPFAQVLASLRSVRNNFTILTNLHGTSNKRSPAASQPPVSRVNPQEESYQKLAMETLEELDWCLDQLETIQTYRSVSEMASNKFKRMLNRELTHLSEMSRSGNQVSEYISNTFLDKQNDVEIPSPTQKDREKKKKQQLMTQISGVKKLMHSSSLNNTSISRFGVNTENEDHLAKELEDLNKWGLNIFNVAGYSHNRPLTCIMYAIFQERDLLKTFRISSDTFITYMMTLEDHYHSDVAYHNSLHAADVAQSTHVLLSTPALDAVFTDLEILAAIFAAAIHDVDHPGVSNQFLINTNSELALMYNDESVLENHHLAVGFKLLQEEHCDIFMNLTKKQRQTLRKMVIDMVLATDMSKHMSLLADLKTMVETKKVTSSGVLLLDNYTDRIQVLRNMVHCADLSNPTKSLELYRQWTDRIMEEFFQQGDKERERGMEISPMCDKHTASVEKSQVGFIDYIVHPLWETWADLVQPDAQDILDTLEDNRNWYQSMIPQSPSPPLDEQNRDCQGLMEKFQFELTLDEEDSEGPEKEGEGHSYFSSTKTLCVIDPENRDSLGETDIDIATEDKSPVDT
# Summary of the method: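 HEK293 ACTOne cells with CNG channel (1000/well), endogenous PDE4; membrane potential dye, compounds up to 22.9 uM final. Fluorescence Ex 535/Em 590; RO 20-1724 (100 uM final) as reference.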
# [20] = biological target: Cytochrome P450 2C9 (Homo sapiens) (UniProt P11712); experiment: qHTS Assay for Inhibitors and Substrates of Cytochrome P450 2C9 (AID 883); note: potency is the fitted concentration of half-maximal effect; nearly all actives have a fitted effect of over 60% in size
# Chain of Cytochrome P450 2C9 (Homo sapiens) (P11712 whole entry, looked up): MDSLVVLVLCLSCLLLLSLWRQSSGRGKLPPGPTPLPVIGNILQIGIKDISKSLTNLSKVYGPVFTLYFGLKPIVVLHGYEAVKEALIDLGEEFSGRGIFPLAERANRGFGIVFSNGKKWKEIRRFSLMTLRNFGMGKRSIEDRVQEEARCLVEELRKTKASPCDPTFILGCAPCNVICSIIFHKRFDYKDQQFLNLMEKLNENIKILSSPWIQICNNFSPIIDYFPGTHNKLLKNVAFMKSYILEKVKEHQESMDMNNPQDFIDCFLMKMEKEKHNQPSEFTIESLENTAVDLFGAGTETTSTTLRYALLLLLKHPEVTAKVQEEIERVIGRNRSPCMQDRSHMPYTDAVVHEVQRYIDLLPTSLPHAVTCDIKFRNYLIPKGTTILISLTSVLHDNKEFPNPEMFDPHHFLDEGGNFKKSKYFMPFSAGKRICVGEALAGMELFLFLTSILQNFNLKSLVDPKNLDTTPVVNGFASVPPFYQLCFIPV
# Summary of the method: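 A luminogenic readout tracked human CYP2C9 (10nM) converting deoxyluciferin (100uM, at KM) in 25mM KPO4 during 60 min at 37C with regenerated NADPH. Values normalized to 57uM sulphaphenazole as complete inhibition.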
smiles,measurement,setting,value
CCCC[C@@H]1C[C@H]1C(NC(=O)c1ccccc1)c1ccc(-c2ccccc2)cc1 (stereo partly drawn),Potency,[1],0.501 µM (active)
same,Potency,[2],inactive
same,Potency,[3],inactive
CC(C)(C)C(=O)NC(c1ccc(Cl)cc1)[C@]1(C)C[C@H]1C1CCCCC1 (stereo partly drawn),Potency,[1],inactive
same,Potency,[2],inactive
same,Potency,[3],inactive
CCCC[C@@H]1C[C@H]1C(NC(=O)Cc1ccccc1)c1ccc(Cl)cc1 (stereo partly drawn),Potency,[1],2.51 µM (active)
same,Potency,[4],2.51 µM (active)
same,Potency,[3],inactive
same,Potency,[5],0.0501 µM (active)
O=C(/C=C/c1ccc(O)c(O)c1)OC1C[C@](O)(C(=O)O)C[C@@H](O)[C@H]1O (stereo partly drawn),Potency,[6],> 92 µM
same,Potency,[7],> 92 µM
same,Potency,[8],> 92 µM
same,Potency,[9],> 92 µM
same,Potency,[2],inactive
same,Potency,[10],inactive
same,Potency,[11],inactive
same,Potency,[12],inactive
same,Potency,[13],inactive
same,Potency,[14],inactive
same,Potency,[15],inactive
same,outcome,[16],inactive
same,Potency,[4],inactive
same,max response,[17],-2.67% and 0.743%
same,max response,[18],5.94% and -3.39%
CCCC/C=C/C(NC(=O)c1ccco1)c1ccccc1 (stereo not drawn),Potency,[1],5.01 µM (active)
same,Potency,[19],inactive
same,Potency,[3],inactive
CCCC[C@@H]1C[C@H]1C(NC(=O)c1ccco1)c1ccc(Cl)cc1 (stereo partly drawn),Potency,[1],0.794 µM (active)
same,Potency,[20],3.98 µM (active)
same,Potency,[4],inactive
same,Potency,[5],0.316 µM (active)
CCCC[C@@H]1C[C@H]1C(NC(=O)c1cccs1)c1ccc(Cl)cc1 (stereo partly drawn),Potency,[1],1 µM (active)
same,Potency,[19],inactive
same,Potency,[4],5.01 µM (active)
same,Potency,[3],inactive
same,Potency,[5],0.0794 µM (active)
COC(=O)[C@H]1C[C@@H]1[C@H](NC(=O)c1cnccn1)c1ccccc1,Potency,[1],15.8 µM (active)
same,Potency,[19],inactive
same,Potency,[3],inactive
CCC/C=C(\CCC)C(NS(=O)(=O)c1ccc(Cl)cc1)c1ccc(C(=O)OC)cc1 (stereo not drawn),Potency,[1],3.16 µM (active)
same,Potency,[4],3.98 µM (active)
same,Potency,[3],inactive
same,Potency,[5],1.58 µM (active)
CCc1cccc2c(-c3ccccc3)c3c(nc12)OCC3,Potency,[1],0.316 µM (active)
same,Potency,[5],7.94 µM (active)
COC(=O)[C@@]1(Cc2ccccc2)[C@H]2c3cc(C(=O)N4CCCC4)n(CC4CC4)c3C[C@H]2CN1C(=O)c1ccccc1,Potency,[1],inactive
same,Potency,[19],inactive
same,Potency,[4],3.16 µM (active)
same,Potency,[3],inactive
same,Potency,[5],3.16 µM (active)
c1ccc2c(c1)-c1cccc3c1c-2cc1ccccc13,Potency,[6],> 92 µM
same,Potency,[7],> 92 µM
same,Potency,[8],> 92 µM
same,Potency,[9],> 92 µM
same,Potency,[2],2.51 µM [activator] (active)
same,Potency,[10],inactive
same,Potency,[12],inactive
same,Potency,[13],inactive
same,Potency,[14],inactive
same,Potency,[15],inactive
same,outcome,[16],inactive
same,Potency,[4],inactive
same,max response,[17],-0.066% and -2.89%
same,max response,[18],-13.5% and -14.9%
CC(C)c1cccc2c([Si](C)(C)C)c3c(nc12)-c1cccc(=O)n1C3,Potency,[1],15.8 µM (active)
same,Potency,[3],inactive
COc1cc2nc3c(c([Si](C)(C)C(C)(C)C)c2cc1OC)Cn1c-3cccc1=O,Potency,[1],5.01 µM (active)
same,Potency,[4],3.98 µM (active)
same,Potency,[3],inactive
COC(=O)[C@H]1C[C@@H]1[C@H](NC(=O)c1cc(C)nn1C)c1ccccc1,Potency,[1],20 µM (active)
same,Potency,[4],6.31 µM (active)
same,Potency,[3],inactive
CCC/C=C(\CCC)C(NS(=O)(=O)c1ccc(C(F)(F)F)cc1)c1ccc(C(=O)OC)cc1 (stereo not drawn),Potency,[1],inactive
same,Potency,[20],3.16 µM (active)
same,Potency,[3],inactive
same,Potency,[5],2.51 µM (active)
CCc1c2c(nc3c(C(C)C)cccc13)-c1cccc(=O)n1C2,Potency,[1],0.398 µM (active)
same,Potency,[3],inactive
Cc1cc(O)c(C(C)(C)C)cc1Sc1cc(C(C)(C)C)c(O)cc1C,Potency,[6],43.8 µM (active)
same,Potency,[7],16.3 µM (active)
same,Potency,[8],40.2 µM (active)
same,Potency,[9],23 µM (active)
same,Potency,[2],inactive
same,Potency,[10],12.6 µM (active)
same,Potency,[11],25.1 µM (active)
same,Potency,[12],31.6 µM (active)
same,Potency,[13],25.1 µM (active)
same,Potency,[14],63.1 µM (active)
same,Potency,[15],inactive
same,Potency,[3],inactive
same,Potency,[17],11.2 µM (active) and 4.47 µM (active)
same,Potency,[18],70.8 µM (active) and 50.1 µM (active)
COC(=O)[C@@]1(Cc2ccccc2)[C@@H]2C(=CC(=O)[C@H]2CC(=O)C(=O)N(C)C)CN1C(=O)c1ccccc1,Potency,[1],inactive
same,Potency,[4],7.94 µM (active)
same,Potency,[3],inactive
COC(=O)[C@@]1(Cc2ccc(F)cc2)[C@H]2c3cc(C(=O)N4CCCC4)n(CCc4ccc(OC)c(Br)c4)c3C[C@H]2CN1C(=O)c1ccccc1,Potency,[1],15.8 µM (active)
same,Potency,[20],3.16 µM (active)
same,Potency,[4],2.51 µM (active)
same,Potency,[3],inactive
same,Potency,[5],5.01 µM (active)
CCC/C=C(\CCC)C(NC(=O)c1ccc(C(F)(F)F)cc1)c1ccccc1 (stereo not drawn),Potency,[1],25.1 µM (active)
same,Potency,[19],inactive
same,Potency,[3],inactive
CCCC/C=C/C(NC(=O)Oc1cccc(C(F)(F)F)c1)c1ccccc1 (stereo not drawn),Potency,[1],2.51 µM (active)
same,Potency,[19],inactive
same,Potency,[3],inactive
same,Potency,[5],3.16 µM (active)
